Reference: PubChem BioAssay (Tox21)
“And” between values parts separate entries of the source, which are not always exact repeats. Equal values may be shown once. Inconclusive results are not listed. Entries that show only a call come without a potency. The source holds several records for some structures; these can differ, active in one and inactive in another. The source made the active and inactive calls. The call rests on the fitted dose curve.

Biological target: Estrogen receptor (Homo sapiens) (UniProt P03372)
Test: qHTS assay to identify small molecule agonists of the estrogen receptor alpha (ER-alpha) signaling pathway in the presence of an antagonist (AID 1259383); further: nearly all actives have a fitted effect of over 15% in size; further: potency means the concentration at half of the fitted maximal effect; on activation: top concentration of the series differs between compounds
Details: VM7Luc4E2 cells, ERE-luciferase, +ICI-182,780, 22 h; series mostly up to 92.4 µM; activation: at the top concentration
Method in brief: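 Readout was ERE-driven luciferase luminescence in VM7Luc4E2 cells, which express full-length ER-alpha endogenously. Compounds were tested at 15 concentrations for 22hr alongside 10.0nM ICI-182,780 (final concentration).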

Chain of Estrogen receptor (Homo sapiens) (P03372 whole entry, looked up): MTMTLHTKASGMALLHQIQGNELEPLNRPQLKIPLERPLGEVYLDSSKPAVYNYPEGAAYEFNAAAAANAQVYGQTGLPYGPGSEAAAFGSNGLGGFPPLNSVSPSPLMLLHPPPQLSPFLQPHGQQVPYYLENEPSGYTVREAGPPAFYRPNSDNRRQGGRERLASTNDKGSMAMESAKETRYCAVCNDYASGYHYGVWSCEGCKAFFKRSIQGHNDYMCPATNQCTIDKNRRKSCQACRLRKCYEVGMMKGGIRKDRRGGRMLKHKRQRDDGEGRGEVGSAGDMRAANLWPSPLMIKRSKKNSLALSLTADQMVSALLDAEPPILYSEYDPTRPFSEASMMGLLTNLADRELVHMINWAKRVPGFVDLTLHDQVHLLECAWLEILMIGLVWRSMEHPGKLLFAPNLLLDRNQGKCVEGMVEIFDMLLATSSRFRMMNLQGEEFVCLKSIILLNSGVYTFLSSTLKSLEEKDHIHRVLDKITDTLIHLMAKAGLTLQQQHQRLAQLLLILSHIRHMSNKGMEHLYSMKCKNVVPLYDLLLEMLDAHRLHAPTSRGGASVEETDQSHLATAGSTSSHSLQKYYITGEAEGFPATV

Structure (SMILES)	Potency
CC(=O)Oc1ccccc1C(=O)O	inactive
COc1ccccc1O	inactive
COCCOCCOC	inactive
COCC(C)N (stereo not drawn)	inactive
C/C=C/c1ccc(O)c(OC)c1	inactive
Cc1cccc(Nc2cc(Cl)nc(SCC(=O)O)n2)c1C	inactive
CCCCCCCCCCCCCC(=O)OC(C)C	inactive
COc1cc(C=O)ccc1O	inactive
COc1ccc(C(=O)c2ccccc2)c(O)c1	inactive
C1CNCCN1	inactive
COc1cc(O)c(C(=O)c2ccccc2)cc1S(=O)(=O)O	inactive
NC(N)=NC(N)=NCCc1ccccc1	inactive
CC1=NN(c2ccccc2)C(=O)C1	inactive
NC(=O)N1c2ccccc2C=Cc2ccccc21	inactive
Cc1cccc(C)c1O	inactive
NC(=O)N/N=C/c1ccc([N+](=O)[O-])o1	inactive
CC(=O)c1ccc(S(=O)(=O)NC(=O)NC2CCCCC2)cc1	inactive
CN(C)Cc1cc(CN(C)C)c(O)c(CN(C)C)c1	inactive
Cc1ccc(O)c(-n2nc3ccccc3n2)c1	inactive and 1.54 µM (active)
COC(=O)c1ccc(O)cc1	inactive
c1ccc2[nH]c(-c3cscn3)nc2c1	inactive
OCCCc1ccccc1	inactive
NC(=O)OCC(COC(N)=O)c1ccccc1	inactive
COc1cc2c(c(OC)c1OC)-c1ccc(OC)c(=O)cc1[C@@H](NC(C)=O)CC2	inactive

System: not listed separately
Test: qHTS assay to identify small molecule agonists or antagonists of the thyroid stimulating hormone receptor (TSHR) signaling pathway - wild type cell line counter screen (AID 1259384)
Details: HEK293 wild type, cAMP HTRF counter-screen; series mostly up to 92.4 µM; cAMP activity change: at the top concentration
Method in brief: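 Wild-type HEK293 cells were plated 18 h at 37 C/5% CO2, pin-dosed with compound plus Ro20-1724 medium, held 30 min at room temperature, then given cAMP-d2 and anti-cAMP-cryptate; fluorescence was read after 1 h. Fifteen concentrations, triplicate.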

Structure (SMILES)	Potency
CC(=O)Oc1ccccc1C(=O)O	inactive
COc1ccccc1O	inactive
COCCOCCOC	inactive
COCC(C)N (stereo not drawn)	inactive
C/C=C/c1ccc(O)c(OC)c1	inactive
Cc1cccc(Nc2cc(Cl)nc(SCC(=O)O)n2)c1C	inactive
CCCCCCCCCCCCCC(=O)OC(C)C	inactive
COc1cc(C=O)ccc1O	inactive
COc1ccc(C(=O)c2ccccc2)c(O)c1	inactive
C1CNCCN1	inactive
COc1cc(O)c(C(=O)c2ccccc2)cc1S(=O)(=O)O	inactive
COc1ccc(O)cc1	inactive
CC(O)COc1ccccc1 (stereo not drawn)	inactive
NC(N)=NC(N)=NCCc1ccccc1	inactive
CC1=NN(c2ccccc2)C(=O)C1	inactive
O=c1c(-c2ccc(O)cc2)coc2cc(O)cc(O)c12	inactive
NC(=O)N/N=C/c1ccc([N+](=O)[O-])o1	inactive
C[C@]12CC[C@@H]3c4ccc(O)cc4C[C@@H](CCCCCCCCCS(=O)CCCC(F)(F)C(F)(F)F)[C@H]3[C@@H]1CC[C@@H]2O (stereo partly drawn)	inactive
CC(=O)c1ccc(S(=O)(=O)NC(=O)NC2CCCCC2)cc1	inactive
CN(C)Cc1cc(CN(C)C)c(O)c(CN(C)C)c1	inactive
Cc1ccc(O)c(-n2nc3ccccc3n2)c1	inactive
COC(=O)c1ccc(O)cc1	inactive
c1ccc2[nH]c(-c3cscn3)nc2c1	inactive
O=C1OC(c2ccc(O)cc2)(c2ccc(O)cc2)c2ccccc21	inactive
OCCCc1ccccc1	inactive
NC(=O)OCC(COC(N)=O)c1ccccc1	inactive

Biological target: Thyrotropin receptor (Homo sapiens) (UniProt P16473)
Test: qHTS assay to identify small molecule antagonists of the thyroid stimulating hormone receptor (TSHR) signaling pathway (AID 1259385); further: nearly all actives have a fitted effect of over 20% in size
Details: TSHR-HEK293 cAMP HTRF, TSH-stimulated antagonist mode; series mostly up to 92.4 µM; activity change, negative = inhibition: at the top concentration
Method in brief: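 TSHR-HEK293 cells were plated and held 18 h at 37C/5% CO2, then given compound plus Ro20-1724 and stimulated with TSH at 1.5 ng/mL final. After 30 min at room temperature, cAMP was detected with cAMP-d2/anti-cAMP-cryptate (1 h) by fluorescence.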

Chain of Thyrotropin receptor (Homo sapiens) (P16473 whole entry, looked up): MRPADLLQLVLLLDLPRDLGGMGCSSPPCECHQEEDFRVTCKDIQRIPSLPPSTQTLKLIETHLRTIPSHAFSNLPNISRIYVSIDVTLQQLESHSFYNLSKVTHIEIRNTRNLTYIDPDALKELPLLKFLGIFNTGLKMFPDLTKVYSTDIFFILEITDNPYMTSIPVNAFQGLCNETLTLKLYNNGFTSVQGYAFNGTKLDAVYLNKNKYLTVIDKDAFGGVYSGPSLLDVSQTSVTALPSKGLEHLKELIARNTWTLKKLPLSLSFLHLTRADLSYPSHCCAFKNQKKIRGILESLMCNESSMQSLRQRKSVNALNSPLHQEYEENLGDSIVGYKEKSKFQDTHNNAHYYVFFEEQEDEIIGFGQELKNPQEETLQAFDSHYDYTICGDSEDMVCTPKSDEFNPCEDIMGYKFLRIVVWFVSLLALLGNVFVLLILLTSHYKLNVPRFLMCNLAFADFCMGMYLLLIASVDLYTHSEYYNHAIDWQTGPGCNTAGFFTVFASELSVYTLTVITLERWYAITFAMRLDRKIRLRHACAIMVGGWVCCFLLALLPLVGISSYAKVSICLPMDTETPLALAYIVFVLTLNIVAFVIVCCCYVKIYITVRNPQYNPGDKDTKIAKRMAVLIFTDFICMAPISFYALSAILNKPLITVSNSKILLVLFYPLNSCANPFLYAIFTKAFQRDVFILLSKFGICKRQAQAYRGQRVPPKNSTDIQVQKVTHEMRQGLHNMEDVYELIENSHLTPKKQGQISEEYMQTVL

Structure (SMILES)	outcome
CC(=O)Oc1ccccc1C(=O)O	inactive
COc1ccccc1O	inactive
COCCOCCOC	inactive
